Compounds with a hit are over-represented: about 3.6% of the library has one in this group of screens.
GCN5L2 inh: GCN5L2 (KAT2A) acetyltransferase inhibition; Q92830; GCN5L2 HAT assay, ThioGlo1 CoA-SH fluorescence; Potency, µM (highest dose often 58.9 µM), for inactives: at the highest dose activity change, negative = inhibition, usual class: inhibitors; 390,000 tested, 0.21% active; note: potency is the fitted concentration of half-maximal effect; % is set by controls: 0 for no effect and ±100 for the full control effect
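GCN5L2 (20nM final) in 50mM HEPES, 0.1mM EDTA pH 7.5, 0.01% Tween-20 was preincubated 15 min at room temperature with compound, then given ThioGlo1 (50uM), H3(1-25) peptide (75uM) and acetyl-CoA (70uM); CoA-thiol fluorescence (Ex340/Em540) was read at 0 and 20 min.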
PI5P4K alpha inh: blocks human PI5P4K alpha kinase activity; P48426; 330,000 tested, 1.2% active; max response, %; PI5P4Kalpha enzyme, ADP-Glo luminescence, 60 min; hits give low values; active = max response of -50% or lower; inconclusive = between -30% and -50%; inactive = -30% or higher; note: value at the top dose of about 77 µM; % is set by controls: 0 for no effect and ±100 for the full control effect
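Single end-point luminescence (ADP-Glo) quantified ADP from PI5P4Kalpha turnover; ATP 5 microM final, 1 h at RT, 0.1% CHAPS and 0.28 mM EGTA in HEPES pH 7.4.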
PLK1 PBD inh: PLK1 (human) polo-box domain binding inhibition; Potency, µM, without a hit: max response, negative = inhibition, most hits filed as inhibitors; 360,000 tested, 2.8% active; AID 720504; Plk1 PBD binding of FITC phosphopeptide, fluorescence polarization; note: potency is the fitted concentration of half-maximal effect; series mostly up to about 57 µM; % is set by controls: 0 for no effect and ±100 for the full control effect; nearly all actives have a fitted effect of over 65% in size
Target sequence (P53350 whole entry, looked up, the tested form may be a part): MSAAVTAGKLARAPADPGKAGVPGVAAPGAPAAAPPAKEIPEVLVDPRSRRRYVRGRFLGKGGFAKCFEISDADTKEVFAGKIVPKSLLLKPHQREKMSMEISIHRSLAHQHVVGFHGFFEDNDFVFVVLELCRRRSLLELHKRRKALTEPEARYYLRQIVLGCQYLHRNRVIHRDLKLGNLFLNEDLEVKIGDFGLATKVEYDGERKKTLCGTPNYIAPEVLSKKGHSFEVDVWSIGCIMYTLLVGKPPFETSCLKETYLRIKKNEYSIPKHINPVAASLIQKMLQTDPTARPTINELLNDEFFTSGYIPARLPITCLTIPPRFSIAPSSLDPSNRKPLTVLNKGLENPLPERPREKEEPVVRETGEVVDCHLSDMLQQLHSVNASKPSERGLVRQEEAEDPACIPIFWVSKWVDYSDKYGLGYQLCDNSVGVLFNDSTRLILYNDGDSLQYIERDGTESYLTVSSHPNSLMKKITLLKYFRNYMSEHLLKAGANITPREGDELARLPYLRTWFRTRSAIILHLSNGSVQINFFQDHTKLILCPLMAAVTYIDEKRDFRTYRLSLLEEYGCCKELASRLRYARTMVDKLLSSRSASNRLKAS
VDR inh: blocks the human vitamin D receptor; P11473; VDR-SRC2-3 peptide fluorescence polarization, 2 h; Potency, µM, inactives show max response, negative = inhibition, hits mostly inhibitors; 400,000 tested, 0.93% active; note: potency is the fitted concentration of half-maximal effect; % is set by controls: 0 for no effect and ±100 for the full control effect
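FP read-out; VDR + SRC2-3 coactivator peptide; 23 nl compound by pintool; 2 h RT incubation; reagents held at 4 deg C, protected from light.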
Rango dissoc inh: inhibition of RanGTP-driven Rango-importin beta dissociation; O95149+P62826; Biochemical FRET Rango-importin beta, RanGTP-induced dissociation; Potency, µM (highest dose often 46.1 µM), inactives show at the top dose activity change, negative = inhibition; 340,000 tested, 0.071% active; AID 540253; calls by dose curve; note: potency is the fitted concentration of half-maximal effect; % of control where 0% means no effect; nearly all actives have a fitted effect of over 45% in size
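Compounds preincubate 5 min with complex of recombinant Rango and importin beta in PBS with 1 mM DTT. Ran (0.6 uM) loaded with 2 mM GTP plus 0.2 uM RCC1 starts dissociation; FRET is recorded 45 min later.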
Rango-impB inh: Rango-importin beta binding inhibition; Q14974; Rango CFP/YFP FRET sensor + importin beta, 45 min; Potency, µM (highest dose often 92.2 µM), without a hit: top-dose inhibition of complex formation; 340,000 tested, 0.031% active; calls by dose curve;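 note: potency is the fitted concentration of half-maximal effect; 0% = DMSO wells and 100% = buffer wells lacking importin beta; nearly all actives have a fitted effect of over 15% in size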
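FRET biosensor (snurportin 1 IBB flanked by EYFP and cerulean), 50 nM, with compound 5 min, then 0.125 microM importin beta in PBS, 1 mM DTT, 0.02% Tween-20, 0.1% BSA. CFP/YFP ratio read after 45 min at room temperature; pre-read flags interference.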
The depositor's hits bear a star; ? = inconclusive; . = not tested or not shown. Unless noted, calls come from the whole dose curve; as a rule, active = well fitted curve in the direction sought with a large enough effect; inconclusive = small, poorly fitted or top-dose-only effect, or another doubt; inactive = no such curve, though single readings can be large; an effect the other way counts as inactive or inconclusive.

SMILES	GCN5L2 inh	PI5P4K alpha inh	PLK1 PBD inh	VDR inh	Rango dissoc inh	Rango-impB inh
CCC(C(=O)O)C1OC(C(C)C(O)C(C)C(=O)C(CC)C2OC3(C=CC(O)C4(CCC(C)(C5CCC(O)(CC)C(C)O5)O4)O3)C(C)CC2C)C(C)CC1C (stereo not drawn)	-9%	.	.	1%	.	.
CCCCCCCCC1OC1CCCCCCCC(=O)O (stereo not drawn)	.	.	.	0%	.	.
Cc1nnsc1Sc1ccccc1	-5%	0	12µM*	-14%	16%	4%
O=C(O)c1ccc(NC(=O)c2ccccc2NC(=O)c2ccccc2Cl)cc1	1%	-2	-2%	15%	-4%	3%
O=C(CSc1nnc2c(n1)[nH]c1ccccc12)NCc1ccco1	-11%	?	30µM*	-4%	14%	-1%
COc1ccc(/C=C/C(=O)c2ccc(Cl)s2)cc1O	-6%	2	-17%	79µM*	1%	?
O=C(CSc1cn(CC(=O)N2CCCCC2)c2ccccc12)NCC1CCCO1 (stereo not drawn)	-5%	-11	27µM*	?	0%	1%
Cc1ccc(-c2csc3ncn(CC#N)c(=O)c23)cc1C	-12%	-91*	-8%	-10%	2%	-2%
CCN(C(=O)CSc1ncc(S(=O)(=O)c2ccc(C)c(Cl)c2)c(=O)[nH]1)c1cccc(C)c1	-7%	.	.	7%	.	.
COc1ccc(OC)c(/C=N/c2oc(-c3ccco3)c(-c3ccco3)c2C#N)c1	-22%	-79*	-12%	-5%	-23%	?
COCc1cccc(C2=CC(=O)C[C@H](c3ccc(F)cc3)C2)c1	-7%	-3	30µM*	?	1%	-1%
O=C(O)CCCC(=O)Nc1ccc(OCc2nc3ccccc3s2)cc1	-5%	-25	4.2µM*	?	-13%	0%
CCNC(=O)NC(=O)CSc1ccc2ccccc2c1	-3%	-6	27µM*	?	-2%	4%
Nc1ccc2nn(-c3ccccc3)nc2c1	?	3	21µM*	-8%	?	?
CN(C)C(=O)c1ccc(-c2nc(N(C)Cc3ccco3)c3ccccc3n2)cc1	-5%	.	.	?	.	.
COc1ccc(CCNC(=O)Cn2c(-c3ccc(F)cc3)cc(C(C)=O)c2C)cc1OC	1%	.	.	-3%	.	.
CC(=O)c1ccc(N=Nc2ccc(C)cc2)cc1	-3%	11	-6%	-10%	12%	0%
Cc1cccc(N2CCN(C(=O)c3nn(C)c4c3CSc3ccccc3-4)CC2C)c1 (stereo not drawn)	0%	.	.	19%	.	.
COc1ccc(C(=O)N/C(=C/c2cccnc2)C(=O)Nc2cccc(C(C)=O)c2)cc1OC	0%	-8	30µM*	-14%	-10%	-6%
COc1cc(O)c(C=NN2C(=O)CSC2=S)c(OC)c1	.	-75*	-24%	.	.	.
Cc1ccccc1C(=O)NC(=S)Nc1ccc(S(=O)(=O)N(C)c2ccccc2)cc1	-3%	-14	27µM*	-8%	11%	-7%
Cn1cc(C(=O)NCCc2ccccc2)c(=O)c2cc(S(=O)(=O)N3CCOCC3)ccc21	.	-22	30µM*	?	16%	0%
CC(C)(C)c1cc(CN(CCO)CCO)cc(C(C)(C)C)c1O	-2%	.	2.1µM*	?	3%	1%
Cc1ccc(Cn2c(=S)[nH]c3ccc(N4CCOCC4)cc3c2=O)o1	?	.	21µM*	18µM*	-12%	?
O=C(Nc1ccccc1C(=O)O)c1cccc(NS(=O)(=O)c2ccc(Br)cc2)c1	-8%	?	42µM*	?	1%	-1%
SMILES	GCN5L2 inh	PI5P4K alpha inh	PLK1 PBD inh	VDR inh	Rango dissoc inh	Rango-impB inh
O=[N+]([O-])c1cccc(-c2ccc(/C=N/NC(=S)Nc3ccccc3)o2)c1	-2%	5	-13%	2%	-1%	5%
Cc1ccc(NC(=O)CSc2nccn2-c2ccccc2)cc1	-11%	.	.	2%	.	.
CCCOc1ccc(C2=NC(c3ccc(F)cc3)=Nc3ccc(OC)cc3N2)cc1	-4%	.	.	0%	.	.
O=S(=O)(/N=C(/NS(=O)(=O)c1ccccc1)c1ccccc1)c1ccccc1	8%	0	-6%	-3%	-14%	0%
CCOC(=O)c1ccc(CN(Cc2ccccc2)S(=O)(=O)c2ccc(C)cc2)cc1	-9%	.	.	11%	.	.
COc1ccc(C(=O)OCC(=O)c2ccco2)cc1[N+](=O)[O-]	.	-59*	-3%	.	.	.
O=C(CCO)c1ccc(O)cc1	-4%	-65*	-1%	-13%	1%	?
CCOc1ccccc1CNC(=O)c1cc(-c2ccc(Cl)s2)nc2ccccc12	-9%	.	.	6%	.	.
CCOc1ccc(NC(=O)c2ccc3c(c2)CCN3S(=O)(=O)c2ccc(Cl)cc2)cc1	-8%	.	.	12%	.	.
O=C(N/N=C/c1ccc(OC(=O)c2ccccc2Cl)cc1)c1cc(O)cc(O)c1	-21%	-66*	?	-22%	-10%	0%
COc1ccc2cnnc(SCC(=O)Nc3ccc(C(=O)O)cc3)c2c1OC	0%	-66*	-8%	3%	2%	0%
Cc1cc2oc(C(=O)Nc3ccc(S(=O)(=O)N(C)c4ccccc4)cc3)cc(=O)c2cc1C	-3%	.	.	12%	.	.
NCCCC[C@H](NC(=O)[C@H](CCCN=C(N)N)NC(=O)[C@H](CO)NC(=O)[C@H](CCCN=C(N)N)NC(=O)[C@@H](N)Cc1ccc(O)cc1)C(=O)N[C@@H](Cc1ccc(O)cc1)C(=O)N[C@@H](CO)C(=O)N[C@@H](CO)C(=O)N[C@@H](Cc1c[nH]c2ccccc12)C(=O)N[C@@H](Cc1ccc(O)cc1)C(=O)O	-25%	.	.	2%	.	.
N#CCCn1c(=O)c(-c2cccs2)nc2cnc(Nc3ccccc3)nc21	-2%	.	.	2%	.	.
Cc1cc(NC(=O)CSc2nnnn2Cc2ccccc2)no1	2%	1	21µM*	-13%	0%	-3%
COc1ccc(-c2c(C#N)c(SCC(N)=O)nc3c2CCCC3)cc1	0%	0	?	7%	-5%	6%
Cc1c(NS(=O)(=O)c2ccc(C(C)(C)C)cc2)c(=O)n(-c2ccccc2)n1C	3%	.	.	6%	.	.
COc1ccc(C(C)=O)cc1CC(=O)N(Cc1ccccc1)c1ccccc1	-4%	5	30µM*	-18%	26%	0%
O=C(NNC(=O)c1ccccc1[N+](=O)[O-])c1ccccc1[N+](=O)[O-]	-14%	-10	27µM*	-7%	2%	1%
Cc1ccc(NC(=O)c2cccc3c(=O)c4c([nH]c23)CCCC4)c(C)c1	-5%	.	.	-4%	.	.

Screening data (PubChem BioAssay)
